Data reported in PubChem BioAssay AID493175 (National Center for Advancing Translational Sciences (NCATS), 2011).
Inconclusive results are not listed. A number with no mark means an inactive call. The source made the active and inactive calls. Calls come from the whole dose curve; as a rule, active = well fitted curve in the direction sought with a large enough effect; inconclusive = small, poorly fitted or top-dose-only effect, or another doubt; inactive = no such curve, though single readings can be large or run the other way.

These molecules were tested against Luciferin 4-monooxygenase (Photinus pyralis) (UniProt P08659) (assay: miR-21 counterscreen using purified firefly luciferase). Conditions: purified P. pyralis luciferase, luminescence; series mostly up to 57.5 µM.
Excerpt: MLPCN Grant: 1 R21 NS059478-01 Assay Provider: Qihong Huang, The Wistar Institute NCGC Assay Overview: MicroRNAs (miRNAs) are endogenously encoded small (~20-25 nucleotides), nonprotein-coding RNAs that are involved in post-transcriptional repression of target messenger RNAs (mRNAs) (Le and Hannon, 2004). Estimated to be involved in the regulation of 30% of all protein-coding mRNAs (Filipowicz et al., 2008), miRNAs play a significant role in many biological processes including cellular differentiation and tissue development (Ghildiyal and Zamore, 2009). […] Compounds active in the miR-21 FLuc assay were clustered using Leadscope and active chemical series were prioritized based on chemical properties, potential for medicinal chemistry optimization, and SAR. Within each chemical series, representative compounds were re-acquired to test for activity in a secondary assay based on the quality of their CRC, efficacy, and potency. This secondary assay to determine if compounds active in the miR-21 FLuc assay were just luciferase inhibitors. Compounds found active in both the miR-21 FLuc and purified FLuc assays are considered as false positives. Keywords: NIH Roadmap, MLPCN, MLSMR, qHTS, miR-21, firefly luciferase, FLuc, miRNA.
NCGC Assay Protocol Summary: Reagents: 50mM Tris acetate, pH 7.5; 10mM Mg acetate; 10uM D-luciferin (Sigma #L9504); 10uM ATP; 0.01% Tween-20; 0.05% BSA; 10nM P. pyralis luciferase (Sigma #L9506) Control compounds used were two known firefly luciferase inhibitors (compounds (2) and (5) in Auld et al., 2010), and DMSO. Assay Summary: Three microliters containing firefly luciferase substrates in buffer (final concentrations: 50mM Tris acetate, pH 7.5, 10mM Mg acetate, 0.01% Tween-20, 0.05% BSA, 10uM D-luciferin, and 10uM ATP) are dispensed into each well of a Greiner white, solid-bottom 1536-well format plate using a flying reagent dispenser (FRD). These assay plates were then treated with 23nL of compound or DMSO using a Kalypsys pin tool, which allows for delivery of a 6-point interplate titration of each compound to the assay plate (quantitative HTS), with a final compound concentrations ranging from approximately 60 µM to 7pM. One microliter of firefly luciferase in […] Tris-acetate buffer was then delivered by FRD to each well for a final enzyme concentration of 10nM. Luciferase activity was then measured using a ViewLux CCD imager (PerkinElmer), with an average exposure time of 2-30 seconds (2X binning, medium/high gain).

Sequence of Luciferin 4-monooxygenase (Photinus pyralis) (P08659 whole entry, looked up): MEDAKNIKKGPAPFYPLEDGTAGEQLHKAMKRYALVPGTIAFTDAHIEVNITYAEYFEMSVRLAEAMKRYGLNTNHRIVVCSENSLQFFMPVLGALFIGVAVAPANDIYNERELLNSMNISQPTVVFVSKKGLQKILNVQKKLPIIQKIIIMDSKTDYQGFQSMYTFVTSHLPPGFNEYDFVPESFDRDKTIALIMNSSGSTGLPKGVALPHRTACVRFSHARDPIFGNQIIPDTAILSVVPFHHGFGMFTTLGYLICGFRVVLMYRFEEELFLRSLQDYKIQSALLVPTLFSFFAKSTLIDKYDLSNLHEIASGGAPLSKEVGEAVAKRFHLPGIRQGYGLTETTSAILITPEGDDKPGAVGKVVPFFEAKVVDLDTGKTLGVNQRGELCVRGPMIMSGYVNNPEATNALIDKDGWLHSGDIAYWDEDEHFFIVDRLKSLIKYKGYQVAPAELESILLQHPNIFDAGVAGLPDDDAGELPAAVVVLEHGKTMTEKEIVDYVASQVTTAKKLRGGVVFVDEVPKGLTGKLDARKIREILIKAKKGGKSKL

SMILES	outcome	activity change, negative = inhibition
CCS(=O)(=O)c1ncc(Cl)c(C(=O)Nc2ccc(S(=O)(=O)N(C)c3ccccc3)cc2)n1	inactive	
COc1ccc(-c2nnc(SCC(=O)Nc3cccc(F)c3)s2)cc1	inactive	
COc1ccc(NC(=O)CSc2nnc(-c3cccs3)o2)cc1	inactive	
CCc1nonc1NC(=O)c1oc2ccc(C)cc2c1C	inactive	
Cc1ccc(C(=O)Nc2ccc3c(c2)N(C)C(=O)c2ccccc2S3)cc1F	inactive	
O=C(CSc1nnc(-c2ccc(O)cc2)o1)Nc1ccccc1Br	inactive	
Cc1c(-c2nsc(NC(=O)c3cccs3)n2)nnn1-c1ccc(Cl)cc1	inactive	
COc1cccc(NC(=O)CSc2nnc(-c3cccs3)o2)c1	inactive	
Cc1ccc(C(=O)Nc2ccc3c(c2)N(C)C(=O)c2ccccc2S3)cc1	inactive	
CCc1ccc2oc(C(=O)Nc3nonc3CC)c(C)c2c1	inactive	
Nc1c(C(=O)Nc2ccccc2Br)sc2nc(-c3cccs3)ccc12	inactive	
Cc1cc(C)c2c(N)c(C(=O)Nc3ccccc3F)sc2n1	inactive	
COc1ccccc1NC(=O)CSc1nnc(-c2ccccn2)o1	inactive	
NC(=O)c1ccccc1NC(=O)c1ccc(-c2ccc(Br)cc2)o1	inactive	
COc1ccccc1Nc1nn2c(=O)c3ccc(C(=O)NCCc4ccccc4)cc3nc2s1	inactive	
CCS(=O)(=O)n1nc(-c2ccccc2)nc1NCc1ccco1	inactive	
O=C(Nc1nnc(S(=O)(=O)N2CCCC2)s1)c1ccc(F)cc1	inactive	
Cc1ccc(NC(=O)Cn2nnc(-c3nc(-c4ccc(Cl)cc4)no3)c2N)cc1C	inactive	
COc1cccc(-n2nnc(-c3nc(-c4cccs4)no3)c2N)c1	inactive	
Fc1ccccc1CSc1nnc(-c2cnccn2)n1Cc1ccco1	inactive	

SMILES	outcome	activity change, negative = inhibition
COc1ccc(CNc2nc(-c3ccco3)nn2C(=O)CC(C)C)cc1	inactive	
Cc1cc(C)cc(NC(=O)CSc2nnc(-c3ccccc3C)o2)c1	inactive	
Cc1cccc(-n2nnc(-c3nc(-c4cccs4)no3)c2N)c1C	inactive	
Cc1ccc(-c2nc(NCc3ccco3)n(S(C)(=O)=O)n2)cc1	inactive	
O=C(CSc1nnc(-c2ccncc2)o1)Nc1nncs1	inactive	
COc1ccccc1NC(=O)C/C(C)=N/NC(=O)c1ccccn1	inactive	
O=C(c1ccc(Cl)cc1)n1nc(-c2ccccc2)nc1NCc1ccco1	inactive	
Cc1cccc(N2CCN(C(=O)C3CCN(c4ncnc5c4nc4n5CCCCC4)CC3)CC2C)c1 (stereo not given)	inactive	
C/C(=N\NC(=O)c1ccncc1)c1ccc(NC(=O)c2ccc(Cl)cc2)cc1	inactive	
Cc1c(-c2nnc(SCC(=O)Nc3ccccc3F)o2)nnn1-c1ccc(F)cc1	inactive	
CC1=C(c2ccc(C)c(C)c2)S(=O)(=O)N=C1N1CCC(C(=O)NCCc2ccc(Cl)cc2)CC1	inactive	
Cc1cc(SCC(=O)Nc2nsc(-c3ccc(C(C)(C)C)cc3)n2)nc2ccccc12	inactive	
CCS(=O)(=O)c1ncc(Cl)c(C(=O)N2CCN(c3cccc(Cl)c3)CC2)n1	inactive	
CC(C)COc1ccc(C(=O)Nc2cc(-c3ccccc3)no2)cc1	inactive	
Cc1nnc(SCc2nc(N)nc(Nc3ccccc3)n2)s1	inactive	
CC(C)(C)C1CCc2nc(NC(=O)Cc3cn4ccsc4n3)sc2C1 (stereo not given)		0.54% [at 2.3 µM]
CSc1nsc(SCC(=O)Nc2ccc(F)cc2F)n1	inactive	
CC(=O)c1cnc2nc(SCc3ccccc3)nn2c1C	inactive	
Cc1ccc(-c2csc(NC(=O)CSc3nc4ccccc4o3)n2)cc1	inactive	
CS(=O)(=O)n1nc(-c2ccc(Cl)cc2)nc1SCc1ccccc1	inactive	
